Screening data as filed in PubChem BioAssay.
Marburg entry inh – Marburg virus entry inhibition; Marburg virus pseudotyped entry inhibition, cell reporter; Potency, µM (titrated, usually from 37.8 µM), for inactives: top-dose activity change, negative = inhibition, usual class: inhibitors; AID 540276; 300,000 compounds, 1.8% hits; calls by dose curve; tested in HEK293 cells; also: potency is read from the fitted curve at half-maximal effect
HCMV antiviral – inhibitors of human cytomegalovirus. activity change, negative = inhibition, % at 57.5 µM. AID 1259415. HFF cells, HCMV-luciferase reporter, 72 h; stronger effect = lower value. 410,000 compounds, 4.5% hits; in the data active = activity change below about -60%; inconclusive = no clear call, values can overlap the other calls; inactive = above about -39%
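Human foreskin fibroblasts infected with luciferase-reporter HCMV at MOI 1 PFU/cell, compounds at two doses. Luciferase measured 72 h post infection; normalized to buffer-only basal and Salinomycin (10uM) controls.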
VACV mCherry inh – vaccinia inhibition (mCherry reporter); Vaccinia virus mCherry reporter infection, fluorescence; Potency, µM (series often up to 36.5 µM), for inactives: at the top dose activity change, negative = inhibition, usual class: inhibitors; 310,000 compounds, 0.63% hits; calls by dose curve; tested in A549 cells; also: potency is read from the fitted curve at half-maximal effect; nearly all actives have a fitted effect of over 35% in size
LASV entry inh – Lassa virus entry inhibition. Lassa virus pseudotype entry inhibition, cell reporter. Potency, µM (highest dose often 37.9 µM), for inactives: at the top dose activity change, negative = inhibition, actives largely listed as inhibitors. 300,000 compounds, 1.2% hits. AID 540256; calls by dose curve; tested in HEK293 cells; also: potency is read from the fitted curve at half-maximal effect; nearly all actives have a fitted effect of over 50% in size
HCV inhibitor – blocks hepatitis C virus; Huh7.5.1 HCVcc-Cre infection, luciferase reporter, 44 h; 340,000 compounds, 3.4% hits; Potency, µM (series often up to 41.8 µM), for the others: at the top dose activity change, negative = inhibition, most hits filed as inhibitors; AID 651820; active = well fitted inhibition curve with a large enough effect; inconclusive = small, poorly fitted or top-dose-only effect, or another doubt; inactive = no such curve, though single readings can be large or run the other way; also: potency is read from the fitted curve at half-maximal effect
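HCVcc-Cre virus at an moi near 0.5 was added right after compound to cells cultured 4 h from seeding (1,000 cells/well). Luciferase activity was determined 44 h later, 15 min after substrate addition at RT.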
VACV Venus inh – vaccinia inhibition (Venus reporter); Vaccinia virus Venus reporter expression, fluorescence; Potency, µM (top dose mostly 36.5 µM), without a hit: at the highest dose activity change, negative = inhibition, usual class: inhibitors; 330,000 compounds, 0.46% hits; calls by dose curve; tested in A549 cells; also: potency is read from the fitted curve at half-maximal effect; nearly all actives have a fitted effect of over 30% in size
Numbers without * were called inactive; i = inactive; ? = inconclusive; . = not tested or not shown; [ ] = remark or other dose. Only some compounds are listed: those with a hit (about 7.8% of all), similar ones and a draw of the others. % is scaled to controls: 0 for no effect and ±100 for the full control effect.

SMILES	Marburg entry inh	HCMV antiviral	VACV mCherry inh	LASV entry inh	HCV inhibitor	VACV Venus inh
CC(=O)N1CCc2cc(S(=O)(=O)NC(CC(C)C)C(=O)Nc3ccc(C(C)C)cc3)ccc21 (centres undefined)	-21%[46.1 µM]	25	-10%	2%[46.1 µM]	.	-16%
CCOC(=O)CNC(=S)N(CCCN1CCCCCC1)Cc1cccs1	?	-88*	i	8%[46.1 µM]	4%	-15%
COC(=O)[C@](NC(=O)c1ccccc1)(Nc1nc(C)cs1)C(F)(F)F	4%	.	.	.	.	.
CCOC(=O)CSc1nnnn1-c1cc(OC)c(Cl)cc1OC	5%[46.1 µM]	-33	-5%	2%	?	4%
O=C1COc2ccc(S(=O)(=O)CCC(=O)N3CCN(c4ccccc4)CC3)cc2N1	.	-2	-12%[7.34 µM]	.	6%	5%[7.34 µM]
COc1ccc(CCNC(=O)CCc2c(C)c3cc4c(C)c(C)oc4cc3oc2=O)cc1OC	-2%[46.1 µM]	-37	-4%	26%[46.1 µM]	.	-19%
O=C(Nc1cc(Cl)cc(Cl)c1)c1cnn2c1NC(=C1CC1)C=C2C(F)F	.	.	-8%	.	.	-8%
O=C(NCCc1ccccn1)C1CC12CCN(C(=O)c1c(F)cccc1Cl)CC2 (centres undefined)	.	.	1%	.	.	-4%
CCn1cc2nc(SCc3cc(C)ccc3C)n(Cc3ccc(OC)cc3)c(=O)c2n1	.	2	?	?	.	?
COc1ccc(Cl)cc1C(Nc1cccnc1)c1ccc2cccnc2c1O (centres undefined)	11µM*	-7	3.5µM*	?	8.9µM*	?
COc1cc(NC(=O)N2CCc3nc(NCc4cccc(Oc5ccccc5)c4)ncc3C2)cc(OC)c1OC	.	-92*	10µM*	.	.	?
COc1ccc(N(CC(=O)Nc2ccc(OC)cc2OC)S(=O)(=O)c2ccccc2)cc1	?	-65*	-29%	?	?	?
CC1=C/C(=N\OS(=O)(=O)c2ccccc2)C(C(C)C)=CC1=O	?	-82*	-20%	?	?	-2%
CCN(CC)c1ccc(C(=O)N/N=C/c2ccccc2OC(F)F)cc1	.	-36	.	.	11µM*	.
COCCN1CCN(C(=O)c2cnn(-c3nccc(-c4cc5ccccc5o4)n3)c2C2CC2)CC1	.	.	-26%	.	.	-9%
COc1ccc(-c2cc(-c3ccc(O)cc3)nc(N)c2C#N)cc1OC	4.5µM*	0	-17%	?	?	?
Cc1cc(N2CCN(c3ccc([N+](=O)[O-])c4cccnc34)CC2)c2ccccc2n1	4%	.	-20%	?	-17%	-11%
CN1CCc2c(sc(NC(=O)c3ccc(C(=O)c4ccccc4)cc3)c2C(N)=O)C1	.	-3	.	.	?	.
Cn1c(CN2CCOCC2)nc2cc(NC(=O)COc3ccc([N+](=O)[O-])cc3)ccc21	?	-71*	-9%	3%	-18%	-23%
COCCn1c(-c2cccc([N+](=O)[O-])c2)nc2c1c(=O)[nH]c(=O)n2Cc1ccccc1	?	-87*	-9%	?	-19%	-5%
COc1cc(/C=C/C(=O)O)cc(Br)c1O	2%[46.1 µM]	-32	i	-12%	16%	-7%
CN(Cc1nc2ccccc2c(=O)[nH]1)C(=O)c1cccc(S(=O)(=O)N2CCCCCC2)c1	.	49	.	.	-17%	.
CCOc1ccc(S(=O)(=O)N2CCN(C(=O)c3cc(S(=O)(=O)N4CCOCC4)ccc3C)CC2)cc1	-6%	-2	-6%	-4%	6%	-28%
CCC(O)(c1ccc(OC)cc1)C(CN1CCOCC1)c1ccccc1 (centres undefined)	.	?	.	.	10%	.
CCc1ccc(NC(=O)c2cc3c(C)nc4ccccc4c3o2)cc1	?	-29	-9%	?	?	-8%
SMILES	Marburg entry inh	HCMV antiviral	VACV mCherry inh	LASV entry inh	HCV inhibitor	VACV Venus inh
CC(=O)N1[C@@H]2c3ccc(-c4cccnc4)c(=O)n3C[C@@H]2[C@@H](CO)[C@@H]1C(=O)NCc1ccccc1Cl	.	9	.	.	.	.
Cc1noc(C)c1S(=O)(=O)N1CCC(C(=O)N2CCN(c3ccccc3Cl)CC2)CC1	3%	-2	-16%	10%	-9%	-15%
COc1ccc(NS(=O)(=O)c2c(F)cc(F)c(Cl)c2F)cc1S(=O)(=O)N1CCCCC1	4%	-26	3.5µM*	20%	9%	5.6µM*
CC[N+]1(CC(=O)c2ccc(OC)cc2)CCCCC1	.	.	-19%	.	.	-13%
CCOc1cc(CNCCO)cc(Br)c1OCc1cccs1	?	?	-22%	-25%	5.6µM*	?
COc1ccc(NC(=O)/C(Cl)=C(/Cl)S(=O)(=O)Cc2ccccc2)cn1	?	-105*	.	22µM*	3.5µM*	22µM*
CN(C)CC/C=C1/c2ccccc2CS(=O)(=O)c2ccccc21	-2%[46.1 µM]	12	-6%	26%[46.1 µM]	7%	-1%
CCCc1nc(SCC(=O)NC2CC2)c2c(C)c(C)sc2n1	18%[46.1 µM]	55	i	2%[46.1 µM]	-18%	-14%
